A collection of fitness landscapes (doi:10.1016/j.celrep.2020.107928)
Whole data set: some 81,000 sequences, median “one-hybrid fitness for binding parS DNA” near -0.17, cut for the highest 2% near 0.51. Shown is part of a subset that was picked to be rich in the highest values.

B1: Caulobacter ParB omega fusion; a variant is named by its letters at X, in order, B8GW30 (parent)
chain: MESVVVGEPGMSEGRRGLGRGLSALLGEVDAAPAQAPGEQLGGSREAPIEILQRNPDQPRRTFREEDLEDLSNSIREKGVLQPILVRPSPDTAGEYQIVAGERAWRAAQRAGLKTVPIMVRELDDLAVLEIGIIENVQRADLNVLEEALSYKVLMEKFERTQENIAQTIGKSXSHVANXMRLLXLPDEVQSYLVSGELTAXHARAIAAAADPVALAKQIIEGGLSVRETEALARKAPNLSAGKSKGGRPPRVKDTDTQALESDLSSVLGLDVSIDHRGSTGTLTITYATLEQLDDLCNRLTRGI

Variants of: B1
Assay: one-hybrid fitness for binding parS DNA (scaled: cognate 1, non-cognate 0); higher = stronger binding
Conditions: with parS DNA site
Method in brief: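 Pre- and post-selection plasmids were Illumina-sequenced, three replicate libraries were pooled, and any variant with under 10 reads was removed. The libraries were Caulobacter ParB with four specificity codons randomised, selected in E. coli USO through a HIS3 reporter whose site is 19 bp from the promoter. Cells grew 48 hours at 37°C on M9 without histidine, with 0.1 mM IPTG and 5 mM 3-AT. Fitness is the log change in variant-to-wild-type read ratio, rescaled against cognate and non-cognate.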

Variant | one-hybrid fitness for binding parS DNA
LPLM | ≤ 0.2
WSVC | ≤ 0.2
AQMM | ≤ 0.2
DELW | ≤ 0.2
QKSV | ≤ 0.2
HVTI | ≤ 0.2
GLLA | ≤ 0.2
RIDF | 0.257
RIDR | ≤ 0.2
RINP | ≤ 0.2
RIYP | 0.203
RISQ | ≤ 0.2
RINN | 0.469
RIST | 0.929
RIYT | 0.926
RIYD | ≤ 0.2
RINT | 0.914
RIDT | 0.725
RISF | 0.21
NRPF | ≤ 0.2
CRDC | ≤ 0.2
QFLC | ≤ 0.2
PTYG | ≤ 0.2
RARL | ≤ 0.2
GSHT | ≤ 0.2

Variant | one-hybrid fitness for binding parS DNA
MNLG | ≤ 0.2
RIRK | ≤ 0.2
RIRR | ≤ 0.2
RIRT | 0.848
WPQC | 0.245
SGVD | ≤ 0.2
RIAN | 0.432
RIFP | 0.206
RIFS | 0.995
RIFD | ≤ 0.2
RIAS | 1.04
RIAD | 0.212
VTEW | ≤ 0.2
YCGR | ≤ 0.2
AFAS | ≤ 0.2
ARMN | ≤ 0.2
VELC | ≤ 0.2
RNDD | ≤ 0.2
RNNM | 0.28
RNDC | 0.617
RNNC | 0.869
RNNK | ≤ 0.2
RNDY | 0.256
RMSG | 1.02
RLSQ | ≤ 0.2

Variant | one-hybrid fitness for binding parS DNA
RKSY | 0.366
RMSK | ≤ 0.2
RLSF | 0.246
DFSG | ≤ 0.2
RLSG | 1.01
RKSK | ≤ 0.2
NFSG | ≤ 0.2
RMSR | ≤ 0.2
RKSG | 0.928
RFSG | 0.97
NHHN | ≤ 0.2
WADR | ≤ 0.2
REQN | ≤ 0.2
AVAR | ≤ 0.2
GWDC | ≤ 0.2
RDVW | ≤ 0.2
SSNE | ≤ 0.2
RTSG | 1
RDSG | ≤ 0.2
RESG | 0.217
RSSG | 0.993
RISK | ≤ 0.2
RTSQ | ≤ 0.2
RISG | 1.01
RCSG | 0.997

Variant | one-hybrid fitness for binding parS DNA
RPSG | ≤ 0.2
RSSK | ≤ 0.2
RISY | 0.477
RTSY | 0.489
EQLF | ≤ 0.2
KYRN | ≤ 0.2
QKYR | ≤ 0.2
DTLV | ≤ 0.2
PHRR | ≤ 0.2
DRAS | ≤ 0.2
GTSE | ≤ 0.2
LHRT | ≤ 0.2
RCRN | 0.387
RRYN | 0.557
RCYN | 0.545
RPYN | ≤ 0.2
RRRN | 0.788
RCDN | 0.376
KAEG | ≤ 0.2
AMIC | ≤ 0.2
RSAA | 0.554
RFAA | 0.559
